High-throughput results as filed in PubChem.
Rows were chosen to be rich in hits. Some 4% of all compounds tested hit in one or more screens of this group.
MITF TRPM1 inh – inhibitors of MITF-driven TRPM1 promoter in melanoma cells | SK-MEL-5 TRPM1 promoter luciferase, 24 h | inhibition, % at 12.5 µM | 0.83% of 330,000 active;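 active means mean inhibition across replicates of 60% or more, whatever share of single replicates reaches that level; inconclusive means some that reach 60%, reason not given; inactive means mean inhibition across replicates below 60%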
esBAF inh – blocks esBAF chromatin remodeling in mouse ES cells; Bmi1-luciferase knock-in reporter, 24 h; 100% = twice the neutral-well signal; reporter increase, % at 12.5 µM; 2% of 350,000 active; AID 602393; in the data active means activation above about 40%; inconclusive means no clear call, values can overlap the other calls;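 further: 0% = median of the plate's neutral control wells and 100% = double that signal; a rise in the Bmi1 reporter signal indicates esBAF inhibition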
C2C12 statin – protects C2C12 myotubes from simvastatin toxicity; ATP luminescence, 48 h; scaled: DMSO 0, geranylgeraniol control 100; rescue of ATP level, % at 7.49 µM; 0.78% of 330,000 active; AID 602340;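 active means mean ATP rescue above about 67%, or every replicate alone reaching that limit, limit read from the data, passing the limit was not always enough; inconclusive means no clear call, values can overlap the other calls; inactive means mean under the limit and some replicate under it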;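 further: myotubes were challenged with 10 µM simvastatin during compound exposure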
MITF act – increases MITF-driven TRPM1 promoter luciferase signal | 0.75% of 300,000 active | SK-MEL-5 TRPM1-promoter luciferase, 24 h; % of positive control, neutral wells = 0 | activation, % at 12.5 µM | AID 588334;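 active means mean activation of at least 80% with every replicate also reaching 80%; inconclusive means mean reaches 80% but some replicate falls short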;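 further: 0% = neutral control wells and 100% = parthenolide positive control wells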
Wnt bcat act – activates Wnt/beta-catenin signaling in a reporter cell assay | activator, plate reader | activation, % at 9.35 µM | 1.2% of 300,000 active | AID 743398; in the data active means activation above about 30%, passing the limit was not always enough; inconclusive means no clear call, values can overlap the other calls;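 further: 0% = neutral control wells and 100% = positive control wells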
LMP1 NFkB inh – inhibitors of Epstein-Barr LMP1-induced NF-kappaB reporter; AID 504558; LMP1-induced NF-kappaB luciferase reporter cells, luminescence; 0.69% of 350,000 active; inhibition, % at 12.5 µM; in the data active means inhibition above about 41%; inconclusive means no clear call, values can overlap the other calls;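 further: 0% = neutral control wells and 100% = reference inhibitor control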
The depositor's hits bear a star; ? = inconclusive; . = no result shown.

SMILES	MITF TRPM1 inh	esBAF inh	C2C12 statin	MITF act	Wnt bcat act	LMP1 NFkB inh
CN(C)c1ccc(C#Cc2ccc3cc(CCO)oc(=O)c3c2)cc1	-118	32	2	128*	.	-26
CCCS(=O)(=O)N1CCCC(C(=O)NCCN2CCC(Cc3ccccc3)CC2)C1 (configuration not stated)	8	8	117*	-11	.	13
Cc1cccc(-c2nnc(-c3cccc(NC(=O)Cc4cccs4)c3)o2)c1	-61	80*	3	56	.	-2
Cc1cccc(NC(=O)c2ccc3c(c2)OCCO3)c1C	-109	55*	3	113*	6	-26
COc1ccc(NC(=O)c2cc3ccccn3n2)cc1	.	-23	-10	.	31*	16
COc1cc(CNn2cnnc2)ccc1OCC(=O)NC1CCCCC1	-7	-12	7	5	-2	-5
Cc1ccc(-n2ncc(Br)c(Br)c2=O)cc1	83*	-9	-143	-83	.	19
N#Cc1ccccc1NC(=O)c1ccc2c(c1)OCCO2	-107	45*	-2	.	6	-12
S=C1SCN(Cc2ccccc2)CN1Cc1ccccc1	5	-9	4	-2	-1	33
COc1ccccc1Oc1ccc(NC(=O)c2ccccc2)cc1	-6	.	.	9	13	-1
NC(=O)C1CC(=O)N(c2ccc(OCc3ccc(Cl)c(Cl)c3)cc2)C1 (configuration not stated)	.	51*	10	.	54*	-33
O=C(Nc1nccs1)c1ccc(COc2ccccc2Br)o1	-56	50*	11	61	.	-66
O=C(c1ccccc1)C1CCN(CC(=O)N2CCN(c3ccccc3)CC2)CC1	-2	-5	0	0	-2	2
CC1=C(C(=O)Nc2ccccn2)C(c2ccc(Cl)cc2Cl)NC(=S)N1 (configuration not stated)	7	.	.	-7	.	-5
CC1(C(=O)Nc2nccs2)Cc2ccccc2C(=O)O1 (configuration not stated)	-3	-2	7	3	.	-6
O=C(CSc1ccc2nnc(-c3ccccn3)n2n1)Nc1ccc2c(c1)OCO2	1	-4	-1	-4	-2	-6
O=S(=O)(NCCOCC(F)(F)C(F)F)c1ccc2oc3ccccc3c2c1	2	.	.	-5	.	5
CCCCC1CCC(C(=O)N(CCCC)c2c(N)n(CCCC)c(=O)[nH]c2=O)CC1 (configuration not stated)	91*	-1	-21	-91	0	0
COc1ccc(CNC(=O)COC(=O)[C@@H]2CCCN2C(=O)c2cccs2)cc1	3	3	9	-3	13	45*
O=C(N/N=C/c1ccc2cccnc2c1)c1nc2ccccc2c(=O)[nH]1	-58	46*	2	67	0	-6
COc1ccc(/C=C/C(=O)O/N=C(\N)c2ccccc2)cc1OC	-39	.	.	40	46*	-63
COc1ccc(CCNC(=O)c2sc3cc(C)ccc3c2Cl)cc1	-14	-1	13	13	.	-3
CN1CC(=O)N(CC(=O)Nc2ccc(Br)cc2F)C1=O	-10	-3	1	8	-1	-7
COCc1nc2sc3c(c2c(=O)[nH]1)CCCC3	-8	.	.	11	0	4
O=C(Nc1ccccc1O)c1csc2c1CCCC2	-52	.	.	49	38*	-31
SMILES	MITF TRPM1 inh	esBAF inh	C2C12 statin	MITF act	Wnt bcat act	LMP1 NFkB inh
c1ccc(C2Nc3ccccc3Oc3ccccc32)cc1 (configuration not stated)	-3	-8	-3	2	.	2
COc1cccc(-c2cnc3c(c2)C(=O)N([C@@H](C)CO)C[C@H](C)[C@@H](CN(C)Cc2ccccc2)O3)c1	.	-3	38	.	.	.
Cc1cc(C(=O)O)oc(=O)c1	12	-1	-11	-8	0	-4
Cc1nn2c(=O)cc(COC(=O)c3c(F)cccc3Cl)nc2s1	-58	31	2	61	50*	-15
Cc1ccc(N=c2c([N+](=O)[O-])nn(-c3ccc4c(c3)OCCO4)n2O)cc1F	34	.	.	-33	.	49*
Cc1onc(-c2c(Cl)cccc2Cl)c1NC(=O)NNc1ccccn1	3	.	.	.	4	0
COc1ccc(N2CCN(CCCNC(=O)c3ccc(CS(=O)(=O)c4ccc(Cl)cc4)o3)CC2)cc1	14	-9	-5	-11	12	6
Cc1cc(C(=O)CSc2ccc(F)cc2)cc(C)c1O	-66	56*	-5	66	11	3
Cc1noc(C)c1S(=O)(=O)N(C)C[C@@H]1OCCCC[C@@H](C)Oc2ccc(NS(=O)(=O)c3ccccc3)cc2C(=O)N([C@@H](C)CO)C[C@H]1C	.	10	.	.	.	.
CCc1ccc(C2=NN(S(C)(=O)=O)C(c3cccs3)C2)cc1 (configuration not stated)	-22	32	.	.	44*	-48
Nc1ccc(C(=O)OCCc2ccccc2)cc1	-107	-12	-5	101*	60*	-40
NC(=O)C1CC(=O)N(c2ccc(OCc3ccc(Cl)cc3Cl)cc2)C1 (configuration not stated)	-26	18	4	30	2	-12
Cc1cc(C(=O)CSc2ncccn2)c(C)n1Cc1ccco1	-31	28	-11	33	20	-21
COc1cccc(C(=O)N2CCN(c3ccccn3)CC2)c1	-5	3	-21	9	0	49*
C[C@H](CO)N1C[C@H](C)[C@H](CN(C)CC2CC2)Oc2c(NS(=O)(=O)c3ccc(F)cc3)cccc2C1=O	.	-4	-12	.	.	.
COc1ccc(NC(=O)c2cc3ccccc3cc2OC)cc1	-67	28	-34	63	23	-74
CCC(=O)Nc1nc2cc(OC)ccc2s1	-35	17	-4	.	59*	-31
COc1cccc(/C=N/NC(=O)CSCC(=O)Nc2ccccc2)c1O	15	2	48	-17	-4	47*
Cn1c(=NC(=O)C2CC2)sc2cccc(F)c21	-6	6	16	6	6	60*
CC(C)c1nc(SCC(=O)Nc2ccc3c(c2)OCCO3)n[nH]1	5	.	.	-4	0	-11
O=C(Nc1nc2ccccc2s1)Nc1ccc(F)cc1F	-76	22	19	.	38*	-38
CCC1(c2ccc(F)cc2)NC(=O)N(CC(=O)Nc2cc(S(=O)(=O)N(C)C)ccc2Cl)C1=O (configuration not stated)	5	.	.	-2	-1	-7
